SNCA expr inhib – SNCA gene expression inhibition; HEK-293 SNCA-luciferase knock-in, luminescence, 24 h; Potency, µM (series often up to 57.2 µM), inactives show top-dose activity change, negative = inhibition, usual class: inhibitors; 0.17% of 140,000 active; AID 1671194;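 note: potency is the fitted concentration of half-maximal effect; plate controls were DMSO cells for no effect and cell-free wells for full effect; nearly all actives have a fitted effect of over 45% in size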
SNCA viab count – cell viability loss counter-screen | HEK-293-SNCA-luc viability, GF-AFC fluorescence, 24 h | Potency, µM (titrated, usually from 57.1 µM), without a hit: top-dose activity change, negative = cytotoxicity, most hits filed as cytotoxic | 0.12% of 150,000 active;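 note: potency is the fitted concentration of half-maximal effect; 0% = DMSO-treated cells and -100% = medium-only wells without cells; nearly all actives have a fitted effect of over 30% in size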
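Cytotoxicity counterscreen: after 24 h compound treatment of genome-edited SNCA-luciferase HEK-293 cells, live-cell protease substrate GF-AFC read by fluorescence after 30 min; activity scaled between DMSO (0%) and medium-only (-100%), curves Hill-fitted.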
KDM5B inhibitor – inhibitors of human KDM5B histone demethylase | Q9UGL1 | Potency, µM (highest dose often 57.7 µM), usual class: inhibitors | 2.6% of 220,000 active | KDM5B demethylase, FDH-coupled NADH fluorescence (FDH is formaldehyde dehydrogenase); note: potency is the fitted concentration of half-maximal effect; 0% is about no effect; nearly all actives have a fitted effect of over 70% in size
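Compound dilutions met 200 nM (final) KDM5BΔAP for 10 min at room temperature before substrate addition. The substrate mix held 12.5 µM H3K4me3 with cofactors 25 µM α-ketoglutarate and 50 µM Fe²⁺. NADH signal gain over 30 min defined activity.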
IP6K1 inh – blocks human inositol hexakisphosphate kinase 1; 0.81% of 140,000 active; AID 1645851; activity change, % (series mostly up to about 58 µM); IP6K1 kinase, ADP-Glo luminescence, 2 h; hits give low values; in the data active = activity change below about -25%; note: % is set by controls: 0 for no effect and ±100 for the full control effect
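ADP-Glo luminescence measures ADP made by human IP6K1 during a 2 h RT reaction with ATP/IP6 (mix at 1.3 mM/130 uM); top library doses 57.5 and 19.1 uM final.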
Numbers without * were called inactive; i = inactive; ? = inconclusive; . = no result shown; [ ] = another dose, or the depositor's remark. A selection: hits, their analogues and other compounds. The true share with any hit is near 2.9%. Unless noted, calls come from the whole dose curve; as a rule, active = well fitted curve in the direction sought with a large enough effect; inconclusive = small, poorly fitted or top-dose-only effect, or another doubt; inactive = no such curve, though single readings can be large; an effect the other way counts as inactive or inconclusive.

SMILES	SNCA expr inhib	SNCA viab count	KDM5B inhibitor	IP6K1 inh
COCC(=O)N[C@H]1CCN(C(=O)COC)[C@H](C(=O)N[C@H](Cc2c[nH]c3ccccc23)C(=O)OC)C1	1.2%	14.0%	22.4µM*	-5.5
O=C(c1cccs1)N1CCC(c2noc(-c3cnccn3)n2)C1 (centres undefined)	5.7%	-14.7%	i	10.6
NC(=O)C(Oc1ccc(Cl)c(Cl)c1)c1ccccc1 (centres undefined)	.	.	i	.
NC(=O)[C@@H](Cc1ccccc1)NC(=O)C1=C[C@@H](NS(=O)(=O)c2cccs2)[C@@H](O)[C@H](O)C1	-7.1%	-1.5%	i	-2.6
COc1cccc(CN2CCC[C@@H](O)[C@H](NC(=O)c3ccc(OCc4ccccc4)cc3)C2)c1	?	-20.9%	i	-0.6
O=C(c1ccccn1)N1CCN(Cc2ccc(=O)n(CC3CC3)c2)CC1	20.1%	2.0%	15.8µM*	1.1
COc1cccc(C(=O)N2CCN(C(=O)c3nc4cccnc4n(C4CCCC4)c3=O)CC2)c1	13.0%	12.7%	.	23.3
Cc1ccc2nc(C3CCCN(Cc4cccc(-c5cccs5)c4)C3)[nH]c(=O)c2c1 (centres undefined)	?	3.4%	?	21.1
Cc1ccc(CNC(=O)c2ccc3c(c2)c(C)c(C)n3Cc2ccccc2)o1	44.4%	4.1%	?	23.4
CNC(=O)C1N(C(C)C)C(=O)C12CCCCC2 (centres undefined)	-18.7%	3.2%	i	1.0
CCCc1nn2c(=O)cc(COc3cc(C)cc(C)c3)nc2s1	.	.	i	.
Cc1nn2c(c1-c1ccccc1C(C)C)N(Cc1ccc(C(=O)O)cc1)CCC2	-11.1%[87.6 µM]	0.8%[87.6 µM]	i	26.0
Cc1nc(NCCCNC2CCCCC2)c2cnn(C)c2n1	.	.	i	.
CN1CCCC1CCNc1nccc(-c2cnn(-c3ccccc3F)c2)n1 (centres undefined)	35.1%	-3.5%	28.2µM*	0.0
Cc1noc(C)c1C(=O)NC1CC(=O)N(Cc2cccc(F)c2)C1 (centres undefined)	-12.5%	-6.6%	i	-1.6
CSCC[C@@H]1NC(=O)c2cc(NC(=O)c3ccc(-n4cnnn4)cc3)ccc2NC1=O	-16.3%	3.2%	i	-4.3
O=C(Cn1ccn2nc(-c3ccccc3)c(CO)c2c1=O)NCCc1ccc(Cl)cc1	38.4%	-4.4%	28.2µM*	-0.5
O=C(NCCN1CCCCC1)c1cc2cn(C3CCCC3)cc2s1	-5.9%	-10.3%	?	-10.3
COc1ncccc1-c1cnc2[nH]cc(CC(=O)NC3CC3)c2c1	42.4%[87.6 µM]	-14.8%[87.6 µM]	?	-16.5
CCc1nc(-c2c3n(c(=O)n(CC(=O)Nc4cccc(C#N)c4)c2=O)CCCC3)no1	14.2%	7.1%	i	45.7
COc1ccccc1C(=O)N[C@@H]1CN(c2ncccn2)C[C@H]1CN(C)C	1.1%	1.7%	?	4.6
O=S(=O)(NCCc1csc(-c2ccc(F)cc2)n1)c1ccccc1F	.	.	i	.
O=C(NCc1nnc2ccc(-c3ccccc3)nn12)c1ccoc1	?	-4.6%	31.6µM*	-7.2
Cn1cc2c3c(cccc31)CN(C(=O)CC(C)(C)C)CC2	9.7%	16.8%	31.6µM*	-2.6
Fc1ccccc1OCC1CCCN(c2nccc(-c3cccnc3)n2)C1 (centres undefined)	-9.1%	3.6%	28.2µM*	0.5
SMILES	SNCA expr inhib	SNCA viab count	KDM5B inhibitor	IP6K1 inh
CC(C)S(=O)(=O)c1oc(-c2ccc(F)cc2)nc1S(=O)(=O)c1ccccc1	?	2.51µM*	?	-2.5
O=C(Cc1cccs1)N1CCC2(CC1)N=C(c1ccc(Cl)cc1)NO2	?	-22.3%	25.1µM*	-5.9
CC(C)NC(=O)N1CCC2(CC1)CN(C(=O)c1ccnc(N)c1)Cc1ccccc1O2	13.7%	2.7%	79.4µM*	10.4
O=C1CCN(Cc2ccncc2)CCCC(C(=O)NCCCN2CCCc3ccccc32)CCN1 (centres undefined)	24.8%	3.5%	14.1µM*	-2.9
Cc1ccc(CNC(=O)c2ccc3c(c2)n(Cc2ccccc2)c(=O)c2ccnn23)o1	21.2%	4.7%	31.6µM*	11.1
CC(C)(C)c1ccc(C(=O)N(c2ccc(Cl)cc2)C2C=CS(=O)(=O)C2)cc1 (centres undefined)	.	.	i	.
COCc1ccc2c(c1)c(OC(C)(C)C(=O)NC1CCN(C)CC1)nn2CCC(C)C	1.7%[87.6 µM]	-1.2%[87.6 µM]	35.5µM*	-8.5
COc1cccc(-c2cc3c(=O)n(CCNC(=O)c4cccc5[nH]ccc45)ccn3n2)c1	93.1%	-25.8%	25.1µM*	-10.3
COCCNCCCn1c(C(=O)CF)c(-c2ccc(C)cc2)c2c(N)ncnc21	-28.3%	-11.3%	.	.
Cc1ccccc1-c1nnc(SCC(=O)Nc2ccccc2)o1	.	.	i	.
Cc1ccccc1N1CCN(C(=O)c2noc(-c3ccc[nH]c3=O)n2)CC1	12.6%	16.0%	28.2µM*	6.1
CC(C)(C)C(=O)N1CCC(n2c(=O)[nH]c3ccccc32)CC1	-33.0%[87.6 µM]	4.7%[87.6 µM]	.	-8.5
CCCCN1CCN(C(=O)c2cc(NC(=O)C3CCC3)cc3nc(C)ccc23)CC1	5.6%	6.4%	31.6µM*	7.7
Cc1cc(C)cc(C(=O)NCc2nnc3c(-c4nc(C5CC5)no4)cccn23)c1	-5.8%	-1.3%	?	0.5
CCOc1ccc(CCNC(=O)c2cn(C)c3ccc(S(=O)(=O)N4CCCCC4)cc3c2=O)cc1OCC	23.4%	-1.8%	?	-26.7*
COCCN1C(=O)c2ccccc2C(C(=O)NCc2ccccc2)C12CCCC2 (centres undefined)	-19.4%	-2.1%	i	-0.9
Cn1nc(-c2ccccc2)cc1C(=O)N1CCNCC(O)C1 (centres undefined)	-3.5%	-17.1%	i	-1.9
COCc1ccc2c(c1)c(OC(C)(C)C(=O)Nc1ccccn1)nn2Cc1ccccc1	-10.1%[87.6 µM]	-17.8%[87.6 µM]	?	-10.6
CCS(=O)(=O)c1ccc2oc([C@H]3CCN(C(C)C)C3)nc2c1	201.7%[87.6 µM]	8.4%[87.6 µM]	39.8µM*	-4.2
COCc1ccc2c(c1)c(OC(C)(C)C(=O)NCC[S+](C)(=O)[O-])nn2Cc1cccnc1	12.3%	4.8%	i	4.4
Cc1cn2nc(C(=O)Nc3ccccc3F)cc2c(N(C)Cc2ccccc2)n1	-9.0%	2.3%	22.4µM*	-11.1
COCCN(Cc1nccs1)C(=O)c1cnc(-c2ccccn2)[nH]c1=O	?	-15.8%	11.2µM*	21.3
O=C(NCc1ccc(Cl)cc1)c1ccc2ccnn2c1	-4.3%[87.6 µM]	-5.4%[87.6 µM]	35.5µM*	-0.6
CN1CC2(CCCN(CC3CC3)C2)c2cc(C(=O)NCCc3ccccn3)ccc21 (centres undefined)	1.7%[87.6 µM]	3.1%[87.6 µM]	39.8µM*	2.4
COc1ccc(CCNC(=O)c2ccc3nnc(C(C)(C)C)n3c2)cc1	-2.2%	-10.2%	.	5.4
CNc1ncccc1C(=O)N[C@H](c1cccs1)C1CC(O)C1 (some centres undefined)	2.5%	11.4%	28.2µM*	15.4
O=C1CC2(CCN(CC3CCCCC3)CC2)Oc2ccccc21	4.2%[87.6 µM]	-6.8%[87.6 µM]	31.6µM*	10.2
CNC(=O)c1cc2cc(-c3c(C)noc3C)nc(-c3cccnc3OC)c2o1	29.4%[87.6 µM]	6.2%[87.6 µM]	35.5µM*	-2.4
COc1ccc(-c2ccc3nnc(CNC(=O)COc4ccc(F)cc4)n3n2)cc1	1.8%	12.0%	28.2µM*	7.8
O=C1NCCCCCCN(Cc2ccc(F)c(F)c2)[C@H]2CCC[C@@H]12	-10.1%	-5.4%	12.6µM*	7.6

Screening data from PubChem BioAssay.
